Assay outcomes as filed in PubChem BioAssay.
A selection: hits, their analogues and other compounds. The true share with any hit is near 2.8%.
ATXN2 expr inh – ATXN2 expression inhibition; Potency, µM (doses to about 57 µM), most hits filed as inhibitors; HEK-293 ATXN2-luciferase reporter, luminescence, 24 h; 360,000 compounds, 0.72% hits; note: nearly all actives have a fitted effect of over 55% in size
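ATXN2-luciferase reporter cells (luciferase flanked by upstream and downstream ATXN2 gene portions) were treated 24 h at 37 °C with compounds at up to 57 uM. SteadyGlo luminescence gave expression; GF-AFC fluorescence gave viability.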
HTT ATP protect – Huntington cell model cytoprotection by ATP luminescence. PC12 HTT-Q103 induced, cytoprotection, ATP luminescence, 40 h. Potency, µM (top dose mostly 56.4 µM), most hits filed as activators. 230,000 compounds, 0.14% hits. AID 1471; note: nearly all actives have a fitted effect of over 45% in size
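Huntington model: PC12 line, ecdysone-inducible HTTQ103 exon1–GFP, tebufenozide 100 nM. Test articles in a dose series. Endpoint luminescence from cellular ATP.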
HepG2 viability – kills HepG2 cells in TGF-b inhibitor counter-screen | HepG2 CAGA-GFP viability, ATP luminescence, 18 h | Potency, µM (titrated, usually from 46.1 µM), usual class: cytotoxic | 410,000 compounds, 0.76% hits
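HepG2 CAGA-GFP cells (1000/well, DMEM with 1% FBS) received compound, then TGF-beta at 500 pg/mL final, and were incubated 18 hours at 37 degrees C. Viability was read by CellTiter-Glo luminescence. Media-only wells were set as complete cell-killing and DMSO as no toxicity.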
TGFb inhibitor – TGF-b pathway inhibition; HepG2 CAGA-GFP TGF-b/SMAD3 reporter, GFP fluorescence, 18 h; TGF-beta stimulated, 500 pg/mL final; Potency, µM (highest dose often 46.1 µM), most hits filed as inhibitors; 410,000 compounds, 1.2% hits; note: nearly all actives have a fitted effect of over 65% in size
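GFP signal (ex488/em500-530) from TGF-beta-stimulated HEPG2 CAGA-GFP cells, 500 pg/mL final, 18 h at 37 degrees C in DMEM plus 1% FBS, normalized to unstimulated and DMSO-stimulated controls.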
ATXN viability – viability counter-screen for ATXN expression inhibitors; S2 cells (HEK-293 line with an ATXN2-luciferase reporter) viability, CellTiter-Fluor protease fluorescence, 24 h; Potency, µM (titrated, usually from 56.7 µM), actives largely listed as cytotoxic; 400,000 compounds, 0.49% hits; AID 651635; note: nearly all actives have a fitted effect of over 40% in size
HttQ103 aggreg – reduces HttQ103-GFP aggregates in PC12 cells | AID 1688 | PC12 HttQ103-GFP aggregates, Acumen cytometry, 40 h | 220,000 compounds, 1.1% hits | Potency, µM (highest dose often 46.1 µM), actives largely listed as inhibitors; note: nearly all actives have a fitted effect of over 60% in size
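Aggregate formation scored by laser-scanning cytometer (488 excitation, 500–530 emission) in lysed PC12 cells expressing Q103-GFP after 100 nM tebufenozide induction; library tested in dose series, with ATPLite reagent added in the multiplex.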
A number is an active result; ! = not active in a repeat; [ ] = another dose, or the depositor's remark. Calls come from the whole dose curve; as a rule, active = well fitted curve in the direction sought with a large enough effect; inconclusive = small, poorly fitted or top-dose-only effect, or another doubt; inactive = no such curve, though single readings can be large; an effect the other way counts as inactive or inconclusive.

For COc1ccc(CNCCC(c2ccc(OC(C)C)cc2)C(C)C)cc1OC (stereo not drawn) the results were ATXN2 expr inh 32µM, HTT ATP protect inactive, HepG2 viability 16µM, TGFb inhibitor inconclusive and HttQ103 aggreg inactive.
For CC1=CC(=O)OC1Cc1ccc2ccccc2n1 (stereo not drawn) the results were HTT ATP protect inactive.
O=C(CSc1nc2c(oc3ccccc32)c(=O)[nH]1)Nc1cccc(Cl)c1 was read as ATXN2 expr inh inactive, HepG2 viability inactive, TGFb inhibitor 11µM and ATXN viability inconclusive.
CCCCNC(=O)/C(=C\c1ccc([N+](=O)[O-])o1)NC(=O)c1ccccc1 was read as ATXN2 expr inh inconclusive, HTT ATP protect inactive, HepG2 viability inactive, TGFb inhibitor inconclusive, ATXN viability inactive and HttQ103 aggreg inconclusive.
CN(C(=O)c1ccoc1)c1ccccc1I was read as HepG2 viability inactive and TGFb inhibitor inactive.
CCc1ccc(CN(Cc2cn[nH]c2-c2ccc(OC)cc2)C(=O)Nc2ccc(C)c(F)c2)cc1 was read as HepG2 viability inactive and TGFb inhibitor 10µM.
Screening Fc1cccc(Nc2cc(-n3cccn3)ncn2)c1 returned ATXN2 expr inh inactive, HTT ATP protect inactive[10 µM], HepG2 viability inactive, TGFb inhibitor inactive, ATXN viability inactive and HttQ103 aggreg 13µM.
O=C(Nc1ccccn1)c1csc2c1CCCC2 was read as ATXN2 expr inh inactive, HTT ATP protect inactive[10 µM], HepG2 viability inactive, TGFb inhibitor inactive, ATXN viability inactive and HttQ103 aggreg inactive[9.22 µM].
Screening Nc1nc(Nc2ccc(Cl)cc2)nc2ccccc12 returned ATXN2 expr inh inactive, HTT ATP protect inactive, HepG2 viability inactive, TGFb inhibitor 18µM, ATXN viability inactive and HttQ103 aggreg inactive.
N[C@@H](Cc1c[nH]c2ccccc12)C(=O)NCC(=O)O was read as HTT ATP protect inactive.
CN(C)c1nc2cc(Cl)ccc2cc1CN(Cc1ccc2c(c1)OCO2)C(=O)c1ccoc1 was read as ATXN viability inactive.
COc1ccc(-n2nc([N+](=O)[O-])c(=NCCc3ccc(OC)c(OC)c3)n2O)cc1 was read as ATXN2 expr inh inactive, HTT ATP protect inactive[10 µM], HepG2 viability 15.8µM, TGFb inhibitor inactive, ATXN viability inactive and HttQ103 aggreg inactive.
`CC(=O)NC(CCS(C)(=O)=O)C(=O)Nc1ccc2c(c1)OCCO2` (stereo not drawn) gave ATXN2 expr inh inactive, HTT ATP protect inactive[10 µM], HepG2 viability inactive, TGFb inhibitor inactive, ATXN viability inactive and HttQ103 aggreg inactive.
`Cc1ccc(S(=O)(=O)N2CC3(O)CN(C(=O)OC(C)C)N(C(=O)OC(C)C)CC3(OC(=O)NC3CC3)C2)cc1` (stereo not drawn) gave ATXN2 expr inh inactive and ATXN viability inactive.
Screening COc1ccc(CN2[C@@H](CC(C)=O)c3ccc(/C=C/C(C)=O)cc3S2(=O)=O)cc1 returned ATXN2 expr inh inconclusive, HepG2 viability 11µM!, TGFb inhibitor inconclusive and ATXN viability inconclusive.
CN(C)c1ccc(/C=N\Nc2ccc([N+](=O)[O-])cc2[N+](=O)[O-])cc1Br was read as HepG2 viability inactive and TGFb inhibitor inactive.
CCS(=O)(=O)c1oc(-c2ccc(F)cc2)nc1S(=O)(=O)c1ccccc1 was read as HepG2 viability 2.51µM.
Cc1ccc(NC(=S)N(CCCN2CCCC2)Cc2cccn2Cc2ccc(Cl)cc2)cc1Cl was read as ATXN2 expr inh inconclusive, HTT ATP protect inactive, HepG2 viability inactive, TGFb inhibitor inactive, ATXN viability inconclusive and HttQ103 aggreg inconclusive.
Screening O=C1NC(=O)C(Cc2ccccc2F)(C2CCN(Cc3cccn3-c3cccnc3)CC2)N1 (stereo not drawn) returned ATXN viability inactive.
Screening CCOc1ccc(NCc2cccn2-c2nnc(N3CCC(C(=O)NCCCN4CCCCC4C)CC3)s2)cc1 (stereo not drawn) returned HepG2 viability 20µM, TGFb inhibitor inactive and ATXN viability inactive.
`NC(=O)c1c(NC(NC(=O)c2ccco2)C(=O)c2ccc(Cl)cc2)sc2c1CCCC2` (stereo not drawn) gave ATXN2 expr inh inactive, HTT ATP protect inactive, HepG2 viability inactive, TGFb inhibitor 16µM, ATXN viability inactive and HttQ103 aggreg inactive.
`COCc1c(C(=O)N2CCN(c3ccccc3O)CC2)cnn1-c1nccc(-c2cccs2)n1` gave ATXN viability inactive.
Screening COc1ccc(-c2cc(=O)c3c(O)cc(O)cc3o2)cc1 returned ATXN2 expr inh inactive, HTT ATP protect inactive[1.9 µM], HepG2 viability inactive, TGFb inhibitor 10µM and ATXN viability inactive.
For O=C1c2ccccc2C(=O)N1CCC#C/C=C1\c2ccccc2C(=O)N1c1ccccc1 the results were ATXN2 expr inh inactive, HepG2 viability inactive, TGFb inhibitor inconclusive and ATXN viability 28µM.
For Cc1ccccc1C(=O)NC(C)c1nnc2n1CCN(Cc1ccc(F)cc1)CC2 (stereo not drawn) the results were ATXN viability inactive.
CNC(=O)c1sc(N2N=C3/C(=C/c4ccccc4)CCCC3C2c2ccccc2)nc1C (stereo not drawn) was read as ATXN2 expr inh 13µM, HTT ATP protect inactive, HepG2 viability inactive, TGFb inhibitor inactive and HttQ103 aggreg inconclusive.
For C[C@@H]1CN([C@@H](C)CO)C(=O)c2cc(Br)cnc2O[C@@H]1CN(C)Cc1ccc(Oc2ccccc2)cc1 the results were ATXN2 expr inh inactive, HepG2 viability inactive, TGFb inhibitor inconclusive and ATXN viability 25µM.
`CC(C)(C)OC(=O)[C@H](Cc1ccccc1)NC(=O)c1[nH]cnc1C(=O)Nc1ccccc1F` gave ATXN2 expr inh inconclusive, HepG2 viability 11.2µM, TGFb inhibitor inconclusive and ATXN viability 17.8µM.
`CCCCCc1ccc(-c2cn(Cc3ccc4c(c3)C(=O)c3ccccc3C4=O)nn2)cc1` gave HepG2 viability inactive and TGFb inhibitor inactive.
For Cc1cccc(Cn2cccc2CNS(=O)(=O)c2ccc(C)c(C)c2)c1 the results were ATXN2 expr inh inconclusive, HepG2 viability inactive, TGFb inhibitor 18µM and ATXN viability inactive.
`CCOC(=O)c1cc2ccccc2n1CCN(CC)CC` gave ATXN2 expr inh inactive, HTT ATP protect inactive, HepG2 viability inactive, TGFb inhibitor inactive, ATXN viability inactive and HttQ103 aggreg inactive.
`CCCCN(CCCC)c1ccc(C=Nc2ccc(/C=C/c3ccnc4ccccc34)cc2)cc1C` gave HepG2 viability inactive and TGFb inhibitor inactive.
`CCCCN(CCCNC(=S)NCCCc1cnc[nH]1)c1ccc(Br)cn1` gave ATXN2 expr inh inconclusive, HepG2 viability inactive, TGFb inhibitor inconclusive and ATXN viability 18µM.
